# Source: PubChem
# miR122 inh = miR-122 sensor activation; Huh7 psiCHECK-miR122 Renilla luciferase sensor, 48 h; activation, % at 12.5 µM; AID 623901; 0.14% of 340,000 active;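 active = mean activation of 30% or more, with every replicate also reaching 30%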;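 also: 0% = median of neutral control wells and 100% = median of positive control wells; higher luciferase signal means stronger suppression of miR-122 activity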
# Starred values were filed as active, the others as inactive. The full list was thinned out, with hits kept by preference.
SMILES,miR122 inh
CC(C)CC#Cc1ccc2c(c1)O[C@@H](CN(C)C(=O)C1CCC1)[C@@H](C)CN([C@H](C)CO)S2(=O)=O,-157
CC(C)CC#Cc1cnc2c(c1)C(=O)N([C@@H](C)CO)C[C@@H](C)[C@H](CN(C)C(=O)Cc1ccccc1)O2,6
C[C@H](O)C#Cc1ccc2c(c1)O[C@H](CN(C)C)[C@H](C)CN([C@H](C)CO)S2(=O)=O,4
CCOC(=O)C1CCN(C(c2cccnc2)c2c(NC(=O)c3ccco3)sc(C)c2C)CC1 (stereo not drawn),39*
C[C@@H]1CN([C@@H](C)CO)S(=O)(=O)c2ccc(-c3cccc(C(=O)N(C)C)c3)cc2O[C@H]1CN(C)C(=O)Nc1ccccc1,-7
CN1C(=O)c2cc(NC(=O)c3cccc(C(F)(F)F)c3)ccc2OC[C@H]2O[C@H](CC(=O)NCCN3CCCC3)CC[C@H]21,65*
C[C@H](CO)N1C[C@H](C)[C@H](CN(C)C(=O)Nc2ccccc2)Oc2ncc(C#Cc3ccc(F)cc3)cc2C1=O,-8
C[C@@H]1CN([C@@H](C)CO)S(=O)(=O)c2ccc(-c3ccccc3)cc2O[C@@H]1CN(C)C(=O)CN(C)C,9
CCNC(=O)Nc1ccc2c(c1)C(=O)N(C)[C@H]1CC[C@H](CC(=O)Nc3ccccc3F)O[C@@H]1CO2,53*
COC(=O)C[C@H]1CC[C@@H]2[C@@H](COc3ccc(NC(=O)c4cscn4)cc3C(=O)N2C)O1,45*
C[C@H](CO)N1C[C@H](C)[C@H](CN(C)Cc2ccccn2)Oc2ncc(C#Cc3ccccc3)cc2C1=O,-12
C[C@H]1CN([C@@H](C)CO)S(=O)(=O)c2ccc(C#Cc3ccccc3)cc2O[C@H]1CN(C)S(=O)(=O)c1ccccc1F,4
C[C@H](CO)N1C[C@H](C)[C@H](CN(C)C(=O)c2cccnc2)Oc2ncc(-c3ccccc3)cc2C1=O,-8
C[C@@H](O)C#Cc1ccc2c(c1)O[C@H](CN(C)C)[C@@H](C)CN([C@@H](C)CO)S2(=O)=O,3
C[C@H]1CN([C@@H](C)CO)C(=O)c2cc(C#Cc3ccccc3F)cnc2O[C@H]1CN(C)C(=O)Cc1ccncc1,0
C[C@@H]1CN([C@H](C)CO)S(=O)(=O)c2ccc(-c3ccc(C(=O)N(C)C)cc3)cc2O[C@@H]1CN(C)C(=O)C1CCOCC1,20
COc1cccc(NC(=O)N(C)C[C@@H]2Oc3cc(-c4cccc(C(=O)N(C)C)c4)ccc3S(=O)(=O)N([C@@H](C)CO)C[C@@H]2C)c1,-1
C/C=C/c1ccc2c(c1)O[C@H](CN(C)C(=O)c1cccnc1)[C@@H](C)CN([C@H](C)CO)S2(=O)=O,-5
C[C@@H]1CN([C@H](C)CO)S(=O)(=O)c2ccc(/C=C/c3ccccc3)cc2O[C@H]1CN(C)C(=O)Nc1cccc(F)c1,-16
Cc1ccc(-c2cnc3c(c2)C(=O)N([C@@H](C)CO)C[C@H](C)[C@H](CN(C)C(=O)Cc2cccnc2)O3)cc1,10
CC(C)C(=O)Nc1ccc2c(c1)C(=O)N(C)[C@H]1CC[C@H](CC(=O)NCc3cccc(F)c3)O[C@H]1CO2,-440
COc1cccc(C#Cc2ccc3c(c2)O[C@@H](CN(C)C(C)=O)[C@@H](C)CN([C@@H](C)CO)S3(=O)=O)c1,-4
O=S(=O)(Nc1ccncc1)c1ccc(Cl)cc1,-119
CNC[C@@H]1Oc2cc(-c3ccc(OC)cc3)ccc2S(=O)(=O)N([C@H](C)CO)C[C@H]1C,7
C[C@@H]1CN([C@H](C)CO)C(=O)c2cc(-c3cncnc3)cnc2O[C@@H]1CN(C)Cc1cncnc1,-10
SMILES,miR122 inh
O=C(c1cccnc1)N1C[C@H]2[C@@H](c3ccccc31)[C@H](CO)N2C(=O)Nc1ccccc1Cl,40*
CC(C)CC#Cc1cnc2c(c1)C(=O)N([C@H](C)CO)C[C@@H](C)[C@H](CN(C)C(=O)Nc1ccccc1F)O2,-14
Cc1ccccc1-c1ccc2c(c1)O[C@H](CN(C)C(=O)Nc1ccccc1)[C@@H](C)CN([C@H](C)CO)S2(=O)=O,-7
Cc1ccc(-c2cnc3c(c2)C(=O)N([C@H](C)CO)C[C@H](C)[C@H](CN(C)C(=O)Cc2cccnc2)O3)cc1,3
COc1cccc(C(=O)Nc2ccc3c(c2)C(=O)N(C)[C@@H]2CC[C@@H](CC(=O)NCc4ccc(F)cc4)O[C@@H]2CO3)c1,37*
COc1ccc(-c2oc3ncnc(NCCCN4CCOCC4)c3c2-c2ccc(OC)cc2)cc1,38*
CC(=O)N(C)C[C@@H]1[C@@H](c2ccc(-c3cccnc3)cc2)[C@H](CO)N1C(=O)C1CC1,-258
C[C@H](O)C#Cc1ccc2c(c1)O[C@@H](CN(C)C(=O)Cc1ccccn1)[C@@H](C)CN([C@@H](C)CO)S2(=O)=O,-7
C[C@H](CO)N1C[C@H](C)[C@@H](CN(C)C(=O)Nc2ccc3c(c2)OCO3)Oc2ncc(-c3ccccc3)cc2C1=O,-10
CCCCCCOc1ccc(/C(C)=N/NC2=NCCN2)cc1,65*
C[C@@H]1CN([C@@H](C)CO)S(=O)(=O)c2ccc(-c3ccccc3)cc2O[C@H]1CN(C)Cc1cncnc1,-1
C[C@@H]1CN([C@H](C)CO)C(=O)Cc2cc(NC(=O)Nc3ccccc3)ccc2O[C@@H]1CN(C)C(=O)Nc1cccc2ccccc12,-97
C[C@@H]1CN([C@@H](C)CO)S(=O)(=O)c2ccc(-c3ccc(C(=O)N(C)C)cc3)cc2O[C@@H]1CN(C)C(=O)C1CCOCC1,19
COCC(=O)N(C)C[C@@H]1Oc2cc(C#CC3CC3)ccc2S(=O)(=O)N([C@H](C)CO)C[C@@H]1C,-5
CNC[C@H]1Oc2cc(C#CC(C)C)ccc2S(=O)(=O)N([C@@H](C)CO)C[C@@H]1C,-7
CO[C@H]1CN(C)C(=O)c2ccc(NC(=O)Nc3ccc(Cl)cc3)cc2OC[C@@H](C)N(C)C[C@H]1C,-1
C[C@H](CO)N1C[C@H](C)[C@@H](CN(C)Cc2ccncc2)Oc2ccc(NC(=O)Nc3cccc4ccccc34)cc2CC1=O,-98
C[C@@H]1CN([C@@H](C)CO)S(=O)(=O)c2ccc(C#CCN(C)C)cc2O[C@@H]1CN(C)C(=O)CN(C)C,5
C[C@H]1CN([C@@H](C)CO)C(=O)c2cc(-c3cccc(C(=O)N(C)C)c3)cnc2O[C@@H]1CN(C)C(=O)Cc1ccccn1,-3
C[C@@H]1CN([C@H](C)CO)C(=O)c2cc(-c3ccc(F)cc3)cnc2O[C@@H]1CN(C)Cc1cccnc1,-1
O=C(c1cccnc1)N1C[C@H]2[C@@H](c3ccccc31)[C@H](CO)N2C(=O)C1CCCC1,40*
COc1ccc(CN(C)C[C@@H]2OCCCC[C@H](C)Oc3ccc(NC(=O)Nc4ccc(C(F)(F)F)cc4)cc3C(=O)N([C@H](C)CO)C[C@@H]2C)cc1,31*
CCCC#Cc1ccc2c(c1)O[C@@H](CN(C)S(C)(=O)=O)[C@@H](C)CN([C@H](C)CO)S2(=O)=O,9
COCC#Cc1ccc2c(c1)O[C@H](CN(C)C(C)=O)[C@H](C)CN([C@@H](C)CO)S2(=O)=O,1
CO[C@H]1CN(C)C(=O)c2cc(NC(=O)Cc3ccccc3)ccc2OC[C@H](C)N(C)C[C@@H]1C,-2
CCC(=O)N(C)C[C@@H]1Oc2ncc(-c3cccc(OC)c3)cc2C(=O)N([C@H](C)CO)C[C@@H]1C,-29
CCC(=O)N(C)C[C@@H]1Oc2cc(C#C[C@H](C)O)ccc2S(=O)(=O)N([C@H](C)CO)C[C@H]1C,4
CNC[C@@H]1Oc2cc(C#Cc3cccc(OC)c3)ccc2S(=O)(=O)N([C@@H](C)CO)C[C@@H]1C,49*
C[C@@H]1CN([C@H](C)CO)C(=O)c2cc(N(C)C)ccc2O[C@@H]1CN(C)Cc1ccc(C(=O)Nc2ccccc2N)cc1,-220
COCC(=O)N1[C@@H](CO)[C@@H]2c3ccccc3N(C(=O)c3cccnc3)C[C@@H]21,42*
